Source: PubChem BioAssay
Glioma ERSR ind – induces the endoplasmic reticulum stress response in human glioma cells. U87-MG GRP78 promoter luciferase reporter, 16 h. Potency, µM, without a hit: at the top dose activation, most hits filed as activators. 420,000 tested, 0.02% active; further: potency means the concentration at half of the fitted maximal effect; series mostly up to about 76 µM; % of control where 0% means no effect; nearly all actives have a fitted effect of over 35% in size
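ERSR induction read as luciferase luminescence (Bright-Glo, 10 min at room temperature) in stably transfected human U87-MG glioma cells exposed to compounds for 16 h, using GRP78 as sensor.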
Vif-A3G inh – Vif-A3G binding inhibition. AID 602310. 410,000 tested, 0.076% active. Q9HC16. Potency, µM (top dose mostly 46.1 µM), for the others: at the top dose activity, negative = active, usual class: inhibitors. HeLa A3G-eYFP + Vif (tagged APOBEC3G with the HIV-1 protein that degrades it), YFP fluorescence, overnight; further: potency means the concentration at half of the fitted maximal effect; on the % scale 0 is the no-effect control and ±100 the full control effect; nearly all actives have a fitted effect of over 60% in size
Target sequence (Q9HC16 whole entry, looked up): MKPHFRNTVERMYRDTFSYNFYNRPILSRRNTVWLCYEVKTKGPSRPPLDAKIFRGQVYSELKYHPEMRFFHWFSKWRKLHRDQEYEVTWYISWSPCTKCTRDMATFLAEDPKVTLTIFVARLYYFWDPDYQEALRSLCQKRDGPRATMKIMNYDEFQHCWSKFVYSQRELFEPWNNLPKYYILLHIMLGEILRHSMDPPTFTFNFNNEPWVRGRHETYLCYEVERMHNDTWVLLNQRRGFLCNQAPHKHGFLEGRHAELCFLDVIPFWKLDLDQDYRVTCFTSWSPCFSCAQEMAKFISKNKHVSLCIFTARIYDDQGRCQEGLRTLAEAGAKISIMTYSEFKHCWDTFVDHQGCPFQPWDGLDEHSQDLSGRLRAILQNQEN
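HeLa cells stably expressing Vif and C-terminally eYFP-tagged A3G, seeded overnight at 37 deg C, then exposed to compound by pintool overnight at 37 deg C. Rise in yellow fluorescence (Ex 488/Em 500-530, Acumen) marks blocked Vif-driven A3G degradation.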
Vif-APOBEC3F blk – inhibitors of Vif-A3F interaction; HeLa A3F-eYFP + Vif (tagged APOBEC3F with the HIV-1 protein that degrades it), YFP fluorescence increase; AID 602313; 390,000 tested, 0.2% active; Potency, µM (top dose mostly 46.1 µM), without a hit: at the highest dose activity, negative = active; further: potency means the concentration at half of the fitted maximal effect; % of control where 0% means no effect; nearly all actives have a fitted effect of over 65% in size
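HeLa cells stably expressing Vif plus C-terminally eYFP-tagged A3F were seeded, incubated overnight at 37 deg C, dosed with compound, incubated overnight again at 37 deg C. Yellow fluorescence (Ex 488/Em 500-530) reported blocked Vif-mediated A3F-eYFP degradation.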
12-LOX inh – inhibitors of human 12S-lipoxygenase ALOX12; P18054; purified 12hLO, xylenol orange hydroperoxide absorbance; Potency, µM (doses to about 108 µM), for inactives: at the top dose activity change, negative = inhibition, actives largely listed as inhibitors; 580,000 tested, 1.1% active; AID 1671190; further: potency means the concentration at half of the fitted maximal effect; on the % scale 0 is the no-effect control and ±100 the full control effect
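Purified human 12hLO at 150 nM in 25 mM Hepes, 0.01% Triton X-100, pH 7.0, preincubated 15 min at room temperature with compound. Reaction started with 40 uM arachidonic acid, 30 min at room temperature. Hydroperoxide measured by Fe-xylenol orange, 573/405 nm absorbance ratio.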
TRPML1 agonist – activates the human TRPML1 channel. Q9GZU1. TRPML1-expressing cells, Ca2+ dye fluorescence, FDSS. activation, % (test concentration not listed). 410,000 tested, 0.12% active. AID 624414; in the data active means activation above about 50%; inconclusive means mostly about 30% to 49%; further: 0% is about no effect
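Agonist activity was taken from a 110 s kinetic Ca2+ dye read on the FDSS after pinning compounds onto TRPML1-DL cells. The cells were seeded at 1,500/well with Tet inducer, incubated about 16 h, then dye-loaded at room temperature.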
TRPML1 inh – blocks the human TRPML1 channel | Q9GZU1 | TRPML1-inducible cells, Ca2+ dye fluorescence, FDSS; active compounds read low; inhibition of EC80 agonist-evoked calcium signal | activity change, negative = inhibition, % (no concentration beside the values) | 390,000 tested, 0.02% active | AID 624415; in the data active means activity change below about -50%; inconclusive means between about -30% and that limit;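 further: stimulus is agonist 54-4 at its EC80 concentration; on the % scale 0 is the no-effect control and ±100 the full control effect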
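Tet-induced TRPML1-DL cells loaded with Ca8 no-wash calcium dye were read kinetically on FDSS. Compound addition was followed by EC80 agonist 54-4 (4 uM final); inhibition was read over 110 s.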
Numbers without * were called inactive; ? = inconclusive; / = no result shown; ! = not confirmed by another sample; [ ] = dose if it differs, or a comment. The list is not random: actives were taken first. Their share in the collection is about 1.3%. Unless noted, the call rests on the fitted dose curve; in most records, active means well fitted curve in the direction sought with a large enough effect; inconclusive means small, poorly fitted or top-dose-only effect, or another doubt; inactive means no such curve, though single readings can be large; an effect the other way counts as inactive or inconclusive.

SMILES | Glioma ERSR ind | Vif-A3G inh | Vif-APOBEC3F blk | 12-LOX inh | TRPML1 agonist | TRPML1 inh
Nc1cc(=O)[nH]c(SCC(=O)N2N=C(c3ccc(Cl)cc3)CC2c2ccco2)n1 (stereo not drawn) | 1% | -3% | 1% | 40µM* | 0 | 9
Cc1cc(OCCN2CC(C)OC(C)C2)ccc1[N+](=O)[O-] (stereo not drawn) | 0% | -1% | -6% | ? | -1 | 9
CC(=O)C1=CCC(c2cccs2)N(S(=O)(=O)c2ccc(C)cc2)C1 (stereo not drawn) | -6% | -11% | / | ? | 0 | /
COc1cc(/C=C2\CC/C(=C\c3ccc(OCCO)c(OC)c3)C2=O)ccc1OCCO | 0% | -13% | ? | -21% | 107* | -28
Cc1ncoc1C(=O)N1CCCC(C(=O)Nc2cccc(-c3ccc(F)cc3)c2)C1 (stereo not drawn) | -1% | -1% | 3% | 4% | 53* | -8
Cc1noc(C)c1-c1nccc(NC2CC2)n1 | -1% | / | / | 7.1µM* | / | /
O=C(Nc1cc(S(=O)(=O)N2CCOCC2)ccc1N1CCCC1)c1ccc2c(c1)S(=O)(=O)c1ccccc1C2=O | -4% | 7% | -8% | 14µM* | 1 | -8
O=C(CSc1nc2ccccc2s1)Nc1cc(S(=O)(=O)N2CCOCC2)ccc1O | -5% | 0% | -1% | 22µM* | 3 | 2
COc1ccc(CCNC(=S)Nc2ccc(C(C)C)cc2)cc1 | -1% | 3% | -7% | 40µM* | 2 | 28
Cc1noc(C)c1CSc1nc2ccccc2c(=O)n1-c1ccccc1 | -2% | 3.5µM* | -1% | -10% | 4 | 6
O=C(O)c1cc(-c2ccco2)nc2ccccc12 | 1% | 4% | -6% | 7.1µM* | -1 | 14
CSc1ccc(CN(C)CC(=O)NC(=O)NCc2ccco2)cc1 | / | / | / | 7% | / | /
Cc1cc(C(=O)COC(=O)c2nccnc2N)c(C)n1CC(F)(F)F | / | / | / | -24% | / | /
CCCCOC(=O)c1ccc(Nc2nc3ccccc3nc2NS(=O)(=O)c2ccccc2)cc1 | / | / | / | -33% | / | /
CCc1cc(C2CCCN2S(=O)(=O)c2cc(C)c(C)cc2C)on1 (stereo not drawn) | / | / | / | 3% | / | /
CCN1CCN(S(=O)(=O)c2ccc(Cl)c(C(=O)Nc3ccccc3N3CCCCC3)c2)CC1 | -2% | 0% | 0% | ? | 100* | -16
Cc1ccc(C(=O)c2cc(O)c(O)c([N+](=O)[O-])c2)cc1 | -4% | / | / | 0.054µM* | / | /
Nc1ccc(O)cc1C(=O)OCC(=O)c1ccc(C2CCCCC2)cc1 | -5% | -9% | 12% | 11µM* | 0 | -4
COc1cc(OC)c(OC)cc1/C=C(/C#N)C(=O)c1c(Cl)cccc1Cl | / | / | / | 5% | / | /
Cc1cccc(N/N=C/c2ccncc2)c1 | -1% | -9% | 10% | 45µM* | -1 | 0
C=C(C)C1CC=C(C)/C(=N/NC(=O)COc2ccc(C)cc2)C1 (stereo not drawn) | -1% | -1% | 0% | 2% | 1 | 5
Cc1ccc([C@H]2Nc3ccc(S(=O)(=O)Nc4cccc(Cl)c4C)cc3[C@H]3C=CC[C@H]32)cc1 | -5% | -6% | 6% | 40µM* | 1 | -16
Cc1cc(Nc2ccccc2Cl)c2ccccc2n1 | -10% | -1% | 15% | 288% | 1 | 49
Cc1cccc(NC(=S)NCCC(c2ccccc2)c2ccccc2)c1 | -7% | 4% | 0% | 35µM* | 2 | 9
O=C1NCc2ccccc2CC12CCN(Cc1ccc(O)cc1)C2 (stereo not drawn) | / | / | / | 2% | / | /
SMILES | Glioma ERSR ind | Vif-A3G inh | Vif-APOBEC3F blk | 12-LOX inh | TRPML1 agonist | TRPML1 inh
CCc1cccc(OCc2ccc(C(N)=O)cc2)c1 | / | / | / | -32% | / | /
CC(Sc1ccc(Cl)cc1)C(=O)Nc1ccc(C(C)C)cc1 (stereo not drawn) | / | / | / | -25% | / | /
Cc1ccc(C2NC(=O)N(CC(=O)Nc3ccc4c(c3)OCCO4)C3=C2C(=O)OC3)cc1 (stereo not drawn) | / | / | / | 20% | / | /
COc1cccc(/C=C(/C#N)C(=O)c2c(Cl)cccc2Cl)c1OC | / | / | / | 20µM* | / | /
CC(=O)Nc1ccc(-c2csc(NCc3ccccc3)n2)cc1 | 3% | -2% | -11% | ? | 0 | 30
COc1ccc(OCc2nnc(SCC(=O)NC3CC3)n2C)cc1 | -3% | 2% | -2% | 0% | 0 | 2
CC(C)(C)c1ccc(OCCNC(=S)Nc2ccccc2)cc1 | -1% | -1% | -10% | 45µM* | 4 | 6
O=C(NCc1ccccn1)c1cccc(Cl)c1 | / | / | / | 32% | / | /
Clc1cccc(-c2nc3ccccn3c2Nc2ccc3c(c2)OCCO3)c1 | -1% | -9% | -5% | 6.3µM* | 5 | 46
O=C(CN1CCCC1c1cccs1)C12CC3CC(CC(C3)C1)C2 (stereo not drawn) | / | / | / | 6.3µM* | / | /
O=C(Nc1cccc(F)c1)C1CCN(c2cc(C(F)(F)F)ncn2)CC1 | / | / | / | 24% | / | /
Cc1noc(C)c1-c1nc(N2CCNCC2)c2ccccc2n1 | -5% | / | / | -14% | / | /
CCOC(=O)CSc1ccc2nnc(-c3ccccc3)n2n1 | -4% | 5% | 3% | -17% | -1 | 4
COc1ccc(S(=O)(=O)NCCO)cc1C | / | / | / | 9% | / | /
C(=C\c1ccnc2ccccc12)/c1ccnc2ccccc12 | 8% | -3% | / | / | -1 | /
Cc1c(O)nc(SC2CC(=O)N(c3ccccc3)C2=O)[nH]c1=O (stereo not drawn) | -5% | -8% | / | ? | 1 | -2
CCC(C)(C)c1ccc2c(C(=O)N3C[C@H](N)C[C@H]3C(=O)NC)csc2c1 | / | / | / | 13µM* | / | /
COc1cc(NS(=O)(=O)c2cccc(Cl)c2)cc2sc(NC(=O)c3ccccc3)nc12 | / | / | / | -26% | / | /
C(=N\N(Cc1ccccc1)c1ccccc1)/c1cccnc1 | -6% | -6% | -2% | ? | 2 | -14
COc1ccc2noc3c2c1C(=O)c1ccccc1-3 | -1% | 17% | ? | 13% | 79* | 1
CN(C)CCN1CCN(C2CN(Cc3cn(Cc4cccc(C(F)(F)F)c4)nn3)S(=O)(=O)C2)CC1 (stereo not drawn) | / | / | / | ? | 0 | /
COc1ccccc1N1CCN(Cc2cc(Br)c(O)c3ncccc23)CC1 | -5% | 5% | ? | 35µM* | 0 | 29
COc1cc2c(cc1OC)C(C[C@H]1CN(C(=O)c3ccco3)CC[C@H]1CC(=O)O)=NCC2 | / | / | / | 56µM* | / | /
CCOC(=O)C1(CCCc2ccccc2)CCN(C(=O)[C@@H]2C[C@@H](C)NC(=S)N2)CC1 | -10% | -4% | -6% | 45µM* | 1 | 20
CCn1nc(C(=O)OCCOc2ccccc2Cl)c2ccccc2c1=O | / | / | / | 24% | / | /
